This is part of a sample that, as a whole, favours compounds with a hit. Of some 83,000 tested, about 20% had one in any assay.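 Activity criterion: percent growth below 10, measured after cells in 96-well plates were exposed to a single compound concentration for 48 hours.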 Values without a mark were called inactive. The source made the active and inactive calls.

Test systems include DU-145 prostate; K-562 leukemia; MALME-3M melanoma; MDA-MB-231 breast; RXF 393 renal; SF-268 CNS; SF-295 CNS; SF-539 CNS; UACC-257 melanoma; M14 melanoma; HCT-15 colon; HT29 colon; SNB-75 CNS; SNB-19 CNS; U251 CNS; SK-MEL-5 melanoma; UACC-62 melanoma; LOX IMVI melanoma; SK-MEL-28 melanoma; PC-3 prostate.
Common to all, as to experiment: NCI-60 one-dose screen, 48 h (100 = growth as untreated, 0 = no growth, -100 = all killed)
Details in all cases: 10 µM unless noted

As for `Cn1c(NCCc2ccc(O)c(O)c2)nc2c1c(=O)n(Cc1ccc(Cl)c(Cl)c1)c(=O)n2C`, the growth in the assay on DU-145 prostate is 74.5%; with K-562 leukemia, 79.6%; in the assay with MALME-3M melanoma, 75.7%; with MDA-MB-231 breast, 69.5%; in the assay with RXF 393 renal it was 72%; in the assay with SF-268 CNS it was 64.8%. Moreover, the growth was 97.3% in the assay with SF-295 CNS; 75.6% with SF-539 CNS; 84.6% in the assay on UACC-257 melanoma; 85.6% with M14 melanoma; 45.7% in the assay with HCT-15 colon; 94.4% in the assay with HT29 colon. Moreover, the growth is 56.1% in the assay on SNB-75 CNS; 84.3% with SNB-19 CNS; 77.9% in the assay on U251 CNS; 65.4% in the assay with SK-MEL-5 melanoma; 73.9% in the assay on UACC-62 melanoma; 86.5% in the assay on LOX IMVI melanoma. Also, the growth with SK-MEL-28 melanoma was 77.3%.
Consider `O=C1CSC(=S)N1CCc1ccc(O)cc1`, for which the growth was 33.5% in the assay with DU-145 prostate; 58.2% in the assay on K-562 leukemia; 85.3% in the assay on MALME-3M melanoma; 91.3% with MDA-MB-231 breast; 95.9% in the assay on RXF 393 renal; 86.2% in the assay on SF-268 CNS. Moreover, the growth in the assay with SF-295 CNS is 97.5%; in the assay with SF-539 CNS it was 85.2%; in the assay on UACC-257 melanoma, 92%; in the assay with M14 melanoma it was 87.9%; with HCT-15 colon, 59.3%; in the assay with HT29 colon, 107%. Moreover, the growth is 71.3% in the assay on SNB-75 CNS; 93% with SNB-19 CNS; 100% in the assay with U251 CNS; 97.1% with SK-MEL-5 melanoma; 87.5% in the assay on UACC-62 melanoma; 77.1% with LOX IMVI melanoma. Also, in the assay with SK-MEL-28 melanoma, the growth is 101%.
Take `COC(=O)c1ccc2oc(NC(=O)c3ccc(Nc4ccc([N+](=O)[O-])cc4C)c([N+](=O)[O-])c3)nc2c1`: the growth is 108% in the assay on DU-145 prostate; 104% in the assay with K-562 leukemia; 100% in the assay with MALME-3M melanoma; 105% with MDA-MB-231 breast; 103% in the assay with RXF 393 renal; 97.9% in the assay on SF-268 CNS. Besides, the growth in the assay with SF-295 CNS is 98.8%; in the assay on SF-539 CNS, 96.1%; in the assay on UACC-257 melanoma, 103%; with M14 melanoma, 110%; in the assay with HCT-15 colon, 104%; in the assay on HT29 colon, 96.8%. The growth in the assay on SNB-75 CNS was 97.5%; in the assay with SNB-19 CNS, 99%; in the assay with U251 CNS it was 101%; with SK-MEL-5 melanoma, 93.6%; in the assay with UACC-62 melanoma, 100%; with LOX IMVI melanoma, 99.7%. In the assay with SK-MEL-28 melanoma, the growth is 108%.
Turning to `Cn1c(NCCc2ccc(O)c(O)c2)nc2c1c(=O)n(Cc1ccc(Br)cc1)c(=O)n2C`, the growth with DU-145 prostate was 78.9%; in the assay on K-562 leukemia it was 81%; in the assay with MALME-3M melanoma, 81.4%; with MDA-MB-231 breast, 69.2%; with RXF 393 renal, 81%; in the assay on SF-268 CNS, 68.4%. Besides, the growth with SF-295 CNS was 98%; in the assay on SF-539 CNS, 79.1%; with UACC-257 melanoma, 88.5%; in the assay with M14 melanoma, 96.5%; with HCT-15 colon it was 42.7%; in the assay with HT29 colon it was 96.8%. Further, the growth in the assay with SNB-75 CNS is 74.6%; in the assay on SNB-19 CNS, 79.8%; with U251 CNS, 82.8%; with SK-MEL-5 melanoma, 57.6%; in the assay on UACC-62 melanoma, 82%; in the assay with LOX IMVI melanoma, 87.9%. The growth in the assay with SK-MEL-28 melanoma was 82.6%.
For `CCOC(=O)n1cc(-c2nonc2-c2cn(C)c3ncccc23)c2cc(F)ccc21`, the growth in the assay with DU-145 prostate was 91.1%; in the assay with K-562 leukemia, 61.2%; with MALME-3M melanoma it was 84.4%; in the assay on MDA-MB-231 breast, 68.2%; in the assay on RXF 393 renal, 78.3%; in the assay on SF-268 CNS, 74.2%. Moreover, the growth is 76% in the assay with SF-295 CNS; 77.9% with SF-539 CNS; 91.2% in the assay with UACC-257 melanoma; 93.8% in the assay on M14 melanoma; 68.8% in the assay on HCT-15 colon; 83.2% with HT29 colon. For the same molecule, the growth in the assay on SNB-75 CNS is 64.3%; with SNB-19 CNS, 91.6%; in the assay with U251 CNS, 77.2%; with SK-MEL-5 melanoma, 81.5%; in the assay with UACC-62 melanoma, 62.2%; with LOX IMVI melanoma, 83.8%. Also, the growth with SK-MEL-28 melanoma was 102%.
Turning to `COc1ccc(-c2nc3ccc(-c4nc5ccc(N6CCN(C)CC6)cc5[nH]4)cc3[nH]2)cc1OC`, the growth with DU-145 prostate was 77.6%; with K-562 leukemia it was 40.5%; in the assay with MALME-3M melanoma, 0.551% (active); with MDA-MB-231 breast, 82.9%; in the assay on RXF 393 renal, 96.6%; with SF-268 CNS, 50.6%. In addition, the growth is 66.6% in the assay with SF-295 CNS; 70.5% in the assay on SF-539 CNS; 25.2% in the assay with UACC-257 melanoma; 18.3% with M14 melanoma; 91% with HCT-15 colon; 49.4% with HT29 colon. The growth is 54% in the assay on SNB-75 CNS; 90.3% in the assay with SNB-19 CNS; 62.8% in the assay on PC-3 prostate; 26.3% with SK-MEL-5 melanoma; 19.2% in the assay on UACC-62 melanoma; 43.9% in the assay with LOX IMVI melanoma. In addition, the growth in the assay on SK-MEL-28 melanoma is 39%.
For the molecule `C#CCOc1ccc2ncnc(Nc3cccc(CNC(=O)CCl)c3)c2c1`, the growth in the assay with DU-145 prostate was 57.9% [8.25 µM]; with K-562 leukemia it was 29.5% [8.25 µM]; in the assay on MALME-3M melanoma, 68.8% [8.25 µM]; in the assay on MDA-MB-231 breast, 53.4% [8.25 µM]; with RXF 393 renal it was 14% [8.25 µM]; with SF-268 CNS, 39.7% [8.25 µM]. Also, the growth with SF-295 CNS was 92% [8.25 µM]; in the assay on SF-539 CNS it was 54.8% [8.25 µM]; with UACC-257 melanoma, 58.7% [8.25 µM]; with M14 melanoma, 61.7% [8.25 µM]; with HCT-15 colon, 45.2% [8.25 µM]; in the assay with HT29 colon, 35% [8.25 µM]. The growth in the assay with SNB-75 CNS was 15.5% [8.25 µM]; with SNB-19 CNS, 60.7% [8.25 µM]; in the assay with U251 CNS, 10.1% [8.25 µM]; in the assay on SK-MEL-5 melanoma, 14.5% [8.25 µM]; in the assay on UACC-62 melanoma, 40.3% [8.25 µM]; in the assay with LOX IMVI melanoma it was 53.9% [8.25 µM]. The growth in the assay on SK-MEL-28 melanoma is 69% [8.25 µM].

The values above are taken from PubChem BioAssay (NCI).
